TRPV1 agonist – agonists of human vanilloid receptor 1 (TRPV1); Q8NER1; TRPV1-expressing cells, Fluo-8 calcium influx, agonist mode; activation, % at 8.33 µM; actives 0.19% (n = 320,000); in the data active = activation above about 80%; inconclusive = between about 30% and that limit; also: 0% is about no effect
Target sequence (Q8NER1 whole entry, looked up): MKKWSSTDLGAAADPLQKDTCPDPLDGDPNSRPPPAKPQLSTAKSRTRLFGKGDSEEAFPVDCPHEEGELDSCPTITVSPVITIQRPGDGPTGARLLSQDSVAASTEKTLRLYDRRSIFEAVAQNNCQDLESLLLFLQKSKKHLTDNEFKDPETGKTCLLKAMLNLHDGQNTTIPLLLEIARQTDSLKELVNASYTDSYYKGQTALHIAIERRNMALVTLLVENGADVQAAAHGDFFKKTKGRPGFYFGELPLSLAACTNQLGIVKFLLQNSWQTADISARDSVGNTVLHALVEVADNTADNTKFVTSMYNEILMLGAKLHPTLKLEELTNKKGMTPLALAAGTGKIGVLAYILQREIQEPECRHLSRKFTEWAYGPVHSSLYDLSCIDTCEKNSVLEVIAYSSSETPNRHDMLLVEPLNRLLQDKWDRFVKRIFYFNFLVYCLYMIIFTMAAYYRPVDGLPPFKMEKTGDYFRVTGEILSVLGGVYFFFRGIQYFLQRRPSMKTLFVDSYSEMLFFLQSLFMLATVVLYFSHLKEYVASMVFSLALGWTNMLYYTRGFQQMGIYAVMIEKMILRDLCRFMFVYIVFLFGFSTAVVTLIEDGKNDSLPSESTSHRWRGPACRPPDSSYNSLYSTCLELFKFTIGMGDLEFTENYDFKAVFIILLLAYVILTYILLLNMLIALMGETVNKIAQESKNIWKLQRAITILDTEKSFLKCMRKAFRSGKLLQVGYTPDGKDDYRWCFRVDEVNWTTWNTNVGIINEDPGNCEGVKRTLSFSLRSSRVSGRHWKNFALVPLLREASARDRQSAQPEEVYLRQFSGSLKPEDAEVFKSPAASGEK
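Fluo-8 calcium influx in TRPV1-expressing cells, kinetic read (ex 480/em 520 nm). Compound added and read 3 min for agonist activity, followed by capsaicin at EC20 final and 2 min further read for enhancement.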
TRPV1 PAM – enhances activation of the human vanilloid receptor TRPV1; TRPV1-expressing cells, Fluo-8 calcium influx, capsaicin EC20 potentiation; AID 540277; potentiation, % at 8.33 µM; actives 0.02% (n = 320,000); Q8NER1; in the data active = potentiation above about 80%; inconclusive = between about 30% and that limit; also: 0% is about no effect
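Fluo-8 calcium influx in TRPV1-expressing cells, kinetic read (ex 480/em 520 nm). Compound added and read 3 min for agonist activity, followed by capsaicin at EC20 final and 2 min further read for enhancement.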
TRPML1 inh – human mucolipin-1 channel inhibition. Q9GZU1. TRPML1-inducible cells, Ca2+ dye fluorescence, FDSS; hits give low values; inhibition of EC80 agonist-evoked calcium signal. activity change, negative = inhibition, % (concentration not given with the values). actives 0.02% (n = 390,000); in the data active = activity change below about -50%; inconclusive = between about -30% and that limit;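 also: stimulus is agonist 54-4 at its EC80 concentration; % is scaled to controls: 0 for no effect and ±100 for the full control effect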
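Tet-induced TRPML1-DL cells loaded with Ca8 no-wash calcium dye were read kinetically on FDSS. Compound addition was followed by EC80 agonist 54-4 (4 uM final); inhibition was read over 110 s.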
TRPML1 agonist – agonists of human TRPML1 channel. Q9GZU1. TRPML1-expressing cells, Ca2+ dye fluorescence, FDSS. activation, % (test concentration not listed). actives 0.12% (n = 410,000). AID 624414; in the data active = activation above about 50%; inconclusive = mostly about 30% to 49%; also: 0% is about no effect
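Calcium fluorescence on an FDSS kinetic reader gave the read-out. Tet-induced TRPML1-DL cells were plated overnight, dye-loaded (Ca8 with quencher, 45-90 min, room temperature, dark), then read 110 s after compound addition, and again 110 s after 4uM final 54-4 (EC80).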
Active calls of the source: *; ? = inconclusive; / = no result given. Shown are actives, neighbours in structure and some others; about 0.31% of the full set was active somewhere.

SMILES	TRPV1 agonist	TRPV1 PAM	TRPML1 inh	TRPML1 agonist
O=C1CSC(c2ccc(Cl)cc2)N1c1cccnc1 (centres undefined)	-2	9	-22	78*
COc1cccc(C(c2nnnn2CCc2ccccc2)N2CCN(c3ccccc3)CC2)c1OC (centres undefined)	9	-6	-9	88*
COc1ccccc1-c1noc(-c2ccc(N3CCN(C)CC3)c([N+](=O)[O-])c2)n1	/	/	6	-1
c1cnc(N2CCN(c3ncc4c(n3)CCNC4)CC2)nc1	/	/	22	4
COc1ccc(CCn2c3c(c(=O)[nH]c2=O)C(NC(=O)c2ccccc2)(C(F)(F)F)C(=O)N3)cc1OC (centres undefined)	/	/	16	-1
CCCCNC(=O)CCc1c(C)nc2c(c(C)nn2-c2ccccc2)c1C	94*	-1	-14	2
S=c1[nH]nc(-c2ccccn2)n1/N=C/c1ccc(Cl)c(Cl)c1	1	26	9	0
CC(C)(C)OC(=O)N1CCC(c2c(C(=O)N3CCN(Cc4ccccc4)CC3)cnn2-c2cccc(Cl)c2)CC1	/	/	-26	92*
CCC(C)Sc1cccc(-c2nc3ccc(Cl)cn3c2NCc2ccccc2)c1 (centres undefined)	87*	27	70	0
CNC(=O)c1c(NC(=O)c2ccc(S(=O)(=O)N(C)c3ccccc3)cc2)sc2c1CCN(C(C)C)C2	13	-6	3	7
CN(C)c1ccc(/C=C/N2C=CCc3c2ccc2ccccc32)cc1	/	/	/	1
CCSC1=NSC2=NC(=O)/C(=C\c3coc4ccccc4c3=O)C(=N)N12	15	6	-1	77*
N#C/C(=C\c1coc2ccc(O)cc2c1=O)C(=O)Nc1nc2ccccc2s1	?	-9	-22	72*
COc1cc(CNc2ccc3[nH]c(=O)[nH]c3c2)ccc1OCc1c(F)cccc1Cl	90*	-9	-26	0
O=C(O)c1cc(-c2ccc(-c3ccc(F)cc3)o2)nc2ccccc12	2	3	5	0
O=C(Cc1cccc(F)c1)NO	/	/	/	0
Cc1nc2c(n1C1CCCCC1)C(=O)c1ccccc1C2=O	-4	-6	-4	65*
O=C(Nc1ccc(N2CCCC2)cc1)c1cccc(Cl)c1Cl	81*	-27	-3	-1
COc1ccc(C(=O)Nc2ccc3ccccc3c2)cc1	96*	-8	37	1
Cc1ccc2c(c1C)-c1c(ccc(C)c1C)C(=O)C2=O	/	/	-9	13
COc1ccc2c(c1)C/C(=C\c1ccc(N(C)C)cc1)C2=O	/	/	/	72*
O=C(C[C@H]1C(=O)N(C2CCCCC2)C[C@@H]1Cc1ccccc1)Nc1ccccc1	85*	10	-14	0
CC[C@@H]1CCC[C@@H](O)[C@@H](C)C(=O)O[C@H](C)[C@@H](C)C/C=C(C)/C(OC)=C\C(=O)N(C)C([C@@H](C)CC)C(=O)N(C)[C@@H](C(C)C)C(=O)N(C)[C@@H](COC)C(=O)N2CCC[C@H]2C(=O)N(C)[C@@H](C(C)C)C(=O)N2CCC[C@H]2C(=O)O1 (some centres undefined)	/	/	/	51*
CCc1nc2ccc(C(=O)Nc3cccc(NS(C)(=O)=O)c3)cn2c1N(C)Cc1nccn1C	/	/	/	-1
Cc1ccc(NC(=O)c2cnc3ccccc3n2)cc1C	84*	-12	3	1
SMILES	TRPV1 agonist	TRPV1 PAM	TRPML1 inh	TRPML1 agonist
CCOC(=O)/C(=C/C=C1\Sc2cc(OCC)c(OCC)cc2N1CC)C(C)=O	?	-7	-23	77*
CC1CC(C)CN(C(=O)c2ccc(S(=O)(=O)N3CCCCC3)cc2)C1 (centres undefined)	?	-8	13	0
CN(C)S(=O)(=O)c1ccc(S(=O)(=O)N(Cc2ccco2)Cc2ccccc2Cl)cc1	4	-16	-18	64*
CCOC(=O)[C@H]1[C@H]2COc3ccc(Br)cc3[C@@H]2N2C(=O)c3ccc(C)cc3NC(=O)[C@@]12C	80*	13	31	2
CCOC(=O)c1ccc(Nc2nnc(C)c3ccccc23)cc1	86*	-10	6	2
O=C(c1ccc(C(F)(F)F)cc1)C1CCCN(C(=O)CCc2ccncc2)C1 (centres undefined)	87*	-14	1	0
COc1ccc(NC(=O)Cc2csc(C)n2)cc1	/	/	-1	2
COc1cccc(Nc2nc(C)nc3c2oc2ccccc23)c1	80*	-6	-7	3
CCOc1ccc(-n2c(=O)c3c(C)c(C)sc3n(CC(=O)NCCc3ccccc3)c2=O)cc1	/	/	-4	3
Cc1ccc(C(=O)NC(C(=O)OCc2cn3cc(Cl)ccc3n2)C(C)C)cc1 (centres undefined)	1	-4	5	2
COC1=CC(=Cc2c(N)n3nc(CC(=O)N4CCOCC4)sc3nc2=O)C=C(OC)C1=O	-5	?	-11	6
Cn1c(=O)c(NCCO)c2c3c(cccc31)C(=O)c1ccccc1-2	/	/	-4	93*
COc1ccc(NC(=O)C2CCCN(c3nccc(C)n3)C2)cc1 (centres undefined)	94*	22	-3	-1
Cc1cc(C)n(Cc2ccc(Cl)cc2Cl)c(=O)c1S(=O)(=O)c1ccccc1	0	-11	-3	71*
CCOC(=O)[C@H]1[C@H]2COc3ccc(OC)cc3[C@@H]2N2C(=O)c3cc(OC)c(OC)cc3NC(=O)[C@@]12C	-1	7	-24	1
CCOC(=O)c1cn(Cc2ccccc2)c2cc(C)nn2c1=O	3	-8	7	0
CCN1C[C@@H]2[C@@H]3C(=O)N(C)C(=O)[C@@H]3[C@](Cc3ccccc3)(C1=O)N2C(=O)c1ccc(F)cc1	/	/	23	-1
CCOC(=O)c1c(C)[nH]c(CCC(=O)Nc2ccc(C)c(F)c2)c1C	/	/	11	3
COC(=O)c1c(C(=O)OC)c(-c2ccccc2)n2c1CS(=O)C2 (centres undefined)	-7	92*	34	1
COc1cccc(NS(=O)(=O)c2ccc(Br)s2)c1	89*	3	19	2
CCCCOc1ccc(C(=O)Nc2cccc(-n3cnnn3)c2)cc1OC	89*	-23	-1	-1
O=C(Cc1ccccc1Nc1c(Cl)cccc1Cl)OCO/N=[N+](\[O-])N1CCCC1	/	/	43	4
CN(C)c1ccc(/C=C2\SC(=S)N(Nc3ncc(C(F)(F)F)cc3Cl)C2=O)cc1	20	24	-4	53*
C1=Cc2ccccc2/C1=C\c1cc[cH-]c1.[Fe+2].c1cc[cH-]c1	/	/	/	-1
Cc1ccc2c(c1)N(C(=O)N1CCC(C(=O)NCc3ccco3)CC1)CC(C)O2 (centres undefined)	/	/	-9	0
CC(C)c1ccc(NC2CCCN(C(=O)c3ccco3)C2)cc1 (centres undefined)	97*	-18	-3	1
CCc1cc2c(cc3c(=O)n(CCCC(=O)NCc4cccc(Cl)c4)ncn32)s1	/	/	5	-1
CCOC(=O)c1sc(-c2ccccc2)cc1NC(=O)Nc1ccccc1	88*	0	-10	1
CC(NC(=S)Nc1ccccc1Cl)C(c1ccccc1)N1CCOCC1 (centres undefined)	22	-10	-7	80*
O=C(COC(=O)C12CC3CC(CC(C3)C1)C2)Nc1ccc2[nH]c(=O)[nH]c2c1	92*	-2	12	0
